From PubChem BioAssay
Only some compounds are listed: those with a hit (about 31% of all), similar ones and a draw of the others.
PLAP activator: activators of human placental alkaline phosphatase; P05187; purified PLAP enzyme, luminescent substrate read-out; active compounds read high; activation fold at 20 µM; 1.2% of 96,000 active; AID 696; in the data active means activation fold above about 2
Target sequence (P05187 whole entry, looked up): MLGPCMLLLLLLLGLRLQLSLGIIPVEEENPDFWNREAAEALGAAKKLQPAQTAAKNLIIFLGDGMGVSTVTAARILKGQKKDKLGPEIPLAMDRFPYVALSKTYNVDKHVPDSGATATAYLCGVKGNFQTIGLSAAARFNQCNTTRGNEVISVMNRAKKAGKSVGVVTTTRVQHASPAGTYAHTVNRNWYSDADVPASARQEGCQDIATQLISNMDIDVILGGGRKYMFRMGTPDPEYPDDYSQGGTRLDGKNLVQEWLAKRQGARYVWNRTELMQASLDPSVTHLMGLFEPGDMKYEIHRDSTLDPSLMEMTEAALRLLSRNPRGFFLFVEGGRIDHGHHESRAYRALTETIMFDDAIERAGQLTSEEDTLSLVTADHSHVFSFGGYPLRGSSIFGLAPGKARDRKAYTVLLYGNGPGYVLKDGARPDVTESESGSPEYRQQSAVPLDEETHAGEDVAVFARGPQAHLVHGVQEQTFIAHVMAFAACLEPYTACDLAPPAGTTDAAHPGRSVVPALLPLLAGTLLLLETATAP
CYP2C19 activ: cytochrome P450 2C19 (human) activation; P33261; recombinant CYP2C19, luciferin-H EGE luminescence; active compounds read high; 0 = fully inhibited enzyme, 1 = untreated enzyme; activation factor at 5 µM; 96,000 tested, under 10 active; AID 1025;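 active means activation factor of at least 2 at 5 µM in the primary screen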;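 further: 0 = wells with 2.5 mM tranylcypromine and 1 = vehicle-only wells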
CYP2C9 act: activators of human CYP2C9 | P11712 | recombinant CYP2C9, luciferin-H conversion, luminescence; active compounds read high; factor 1 = untreated enzyme, 0 = blocked | activation factor at 5 µM | 1.4% of 96,000 active | AID 1024;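 active means activation factor of 2 or more for CYP2C9 at a 5 µM dose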;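 further: 0 = sulfaphenazole-blocked wells and 1 = vehicle-only wells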
CYP2C19 inh: human CYP2C19 inhibition | P33261 | CYP2C19 Supersomes, luciferin-H EGE luminescence, 30 min | inhibition, % at 5 µM | 21% of 96,000 active | AID 778;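 active means CYP2C19 inhibition above a set limit at 5 µM in the primary screen, cut at about 50% in these data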;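 further: plate controls were negative control wells for no effect and 2.5 mM tranylcypromine positive control for full effect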
CYP2C9 inhib: blocks human cytochrome P450 2C9; P11712; CYP2C9 Supersomes, luciferin-H conversion, luminescence; inhibition, % at 5 µM; 20% of 96,000 active; AID 777;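 active means blocking of liver enzyme CYP2C9 beyond about 50% at 5 µM, limit read from the data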
An asterisk follows results filed as active; . = not tested or not shown.

SMILES	PLAP activator	CYP2C19 activ	CYP2C9 act	CYP2C19 inh	CYP2C9 inhib
Cc1cccc(C(=O)N2CCN(c3ccc(C(F)(F)F)cn3)CC2)c1C	2.1*	0.3	0.6	74*	39
CCOC(=O)c1nnn(-c2nonc2N)c1-c1ccccc1	1	0.3	0.8	72*	18
CCC(=O)N1CCn2c1nc1ccccc12	0.9	1	0.8	-3	19
O=C(O)CN1C(=O)COc2cc(S(=O)(=O)N3CCCC3)ccc21	1	1	0.9	-2	11
Cc1nn(CC(=O)Nc2cccnc2N2CCOCC2)c(=O)c2ccccc12	1.4	0.9	0.8	5	25
CC(C)(C)c1ccc(S(=O)(=O)CC(O)CSc2nc3c(cc2C#N)CCCC3)cc1 (stereo not drawn)	0.9	0.6	0.2	36	78*
Cc1cc(N2CCN(c3ccc(F)cc3)CC2)nc2cc(O)ccc12	1.3	0.7	3.2*	31	-219
Cc1cc(C)c(S(=O)(=O)N2CCCCC2)c(C)c1N(C)S(=O)(=O)c1ccccc1	1.1	0.7	0.4	30	59*
O=C1CC(c2ccncc2)c2cc3c(cc2N1)OCO3 (stereo not drawn)	0.9	0.5	0.3	48	68*
COCP(=O)(c1ccccc1)c1ccccc1	0.9	0.9	1	7	-1
Cc1ccc(-n2nnnc2SCCNS(=O)(=O)c2ccccc2)cc1C	0.5	0.3	2*	75*	-96
CCn1c(/C=N/n2cnnc2)nc2ccccc21	0.9	0.8	1	22	0
OC(c1ccc(Cl)cc1)C(O)c1nc2ccccc2[nH]1 (stereo not drawn)	1	0.2	1	77*	1
COc1ccccc1C(=O)NCC1CCN(c2ccc(S(=O)(=O)N3CCOCC3)cc2)CC1	1.6	0.4	0.6	58*	36
COCCNS(=O)(=O)c1ccc2c(c1)n(C)c(=O)n2C	1.1	0.9	0.9	6	10
Cc1ccc(C(C(=O)NC2CCCCC2)N2CCOCC2)cc1 (stereo not drawn)	1.1	1	1.3	0	-28
O=C(c1ccc(Cn2cc(Br)cn2)o1)n1cccn1	1.1	0.5	0.8	55*	21
Cc1cccc(OCc2nc(C#N)c(N3CC(C)CC(C)C3)o2)c1 (stereo not drawn)	1.4	0.2	0.2	82*	78*
CC1CC(=O)NN=C1c1ccc(N(C)C)c([N+](=O)[O-])c1 (stereo not drawn)	0.9	0.9	0.9	13	14
CCOC(=O)N1CCC(NC(=O)Cn2nc(Cc3ccncc3)c3ccccc3c2=O)CC1	1.5	0.4	0.2	55*	77*
Cc1oc(-c2cccc(Cl)c2)nc1CN1CCCC(C(=O)NC(C)c2ccc3c(c2)OCCO3)C1 (stereo not drawn)	1.8	0.1	0.2	87*	81*
COc1ccccc1-c1cc(C(=O)N/N=C/c2cccs2)c2ccccc2n1	1.7	0.2	0	80*	96*
CCCCSc1cc(C)nc2ncnn12	0.9	0.9	0.9	9	9
Cn1ccs/c1=N\S(=O)(=O)c1ccc(F)cc1	1.3	0.7	1.6	33	-62
Nc1ccc(N2CCCCCC2)cc1	1.1	0.4	0.8	64*	22
SMILES	PLAP activator	CYP2C19 activ	CYP2C9 act	CYP2C19 inh	CYP2C9 inhib
Cc1cc(C(=O)CN2C(=O)NC3(CCCc4ccccc43)C2=O)c(C)n1Cc1ccco1 (stereo not drawn)	1	0.7	0.3	27	74*
COC(=O)c1cccc(Cn2nnc3ccccc3c2=O)c1	0.9	0.5	0.7	51*	26
N=c1n(CCN2CCOCC2)c2ccccc2n1CC(O)COc1ccccc1 (stereo not drawn)	0.9	1.1	1.1	-11	-10
c1ccc2c(c1)Cc1cc(CN3CCOCC3)ccc1-2	1.2	0.4	0.8	62*	15
COCC(=O)NC1CCN(C(=O)NCc2ccccc2)CC1	1	1	1.1	0	-6
Cc1noc(C)c1C(=O)Nc1nc(C23CC4CC(CC(C4)C2)C3)cs1	1.1	0.9	1	6	1
Cc1cc2ncn(/N=C/c3cccnc3)c2cc1C	1.5	0.8	0.7	15	30
CC(=O)c1cc2c(cc1NC(=O)Nc1cccc(Cl)c1)OCCO2	0.8	1	1	-4	4
Cc1ccccc1-c1nc(CN2CCC(C(=O)NCc3cccnc3)CC2)c(C)o1	1.7	0.9	0.9	12	14
CCN1C(=O)CC(c2ccco2)Sc2ccccc21 (stereo not drawn)	1.1	0.5	0.8	53*	24
CCc1c(C)nc2ncnn2c1NCCc1ccc(OC)cc1	0.8	0.4	0.1	63*	85*
CCc1nnc(NC(=O)c2ccncc2)s1	1	0.9	0.7	11	27
Cc1cccc(CN2CCC(C(N)=O)CC2)c1	0.8	1.1	1	-9	0
Cc1ccccc1NC(=O)CN1C(=O)S/C(=C\c2cccn2-c2cccc(C(=O)O)c2)C1=O	1.4	0.9	0.2	6	75*
CC(=O)Nc1ccc2c(c1)OCCO2	1.2	0.9	0.9	7	12
O=C(NCCCN1CCCC1=O)c1cc(NS(=O)(=O)c2ccc(F)cc2)cc(NS(=O)(=O)c2ccc(F)cc2)c1	1.6	1	0.8	0	22
O=c1nc2ccccc2c(NS(=O)(=O)c2ccc(Cl)cc2)n1-c1ccccc1	1.1	0.9	0.9	10	5
COc1ccc(C)cc1NC(=O)CN(C)S(=O)(=O)c1cnc[nH]1	1.3	0.2	0.3	78*	73*
O=C(Nc1cccc(C(F)(F)F)c1)c1ccc(Cn2cc(Br)cn2)o1	0.9	0.2	0.3	85*	69*
Cc1ccc(C(CC(=O)O)C2CCOC(C)(C)C2)cc1 (stereo not drawn)	1.1	1	1.1	-3	-15
Cc1ccc(-c2cc(C(=O)N3CCN(C(=O)c4ccco4)CC3)no2)cc1	0.9	0.2	0.5	78*	54*
CN(C)c1cccc2c(S(=O)(=O)Nc3ccccn3)cccc12	0.8	0.1	1.1	92*	-13
COc1ccccc1NC(=O)CN1CCN(CC(=O)Nc2ccc3c(c2)OCCO3)CC1	0.8	0.1	0.9	94*	9
Cc1cc(C(=O)CSc2n[nH]c(N)n2)c(C)n1-c1cccc(F)c1	.	0.1	0.5	90*	52*
CC(C)(C)NC(=O)CN(C(=O)CNC(=O)c1cccs1)c1ccc2c(c1)OCCO2	1	0.9	0.2	14	80*
O=C(C1CCN(S(=O)(=O)c2cccs2)CC1)N1CCN(c2ccccc2)CC1	1.1	1.1	1	-6	3
CC1(C)OC(=O)N(CCc2ccccc2)C1(C)O (stereo not drawn)	0.9	0.9	1	8	-4
Cc1nc(NCC2CCCO2)c2nnn(Cc3ccccc3)c2n1 (stereo not drawn)	1	0.9	1.2	11	-15
CCOc1ccccc1C(=O)Nc1cccc(-c2nnc(-c3ccccc3)o2)c1	1.1	0.8	1.8	17	-81
CC(C)Cc1nc(N2CCN(C(=O)Cc3ccccc3)CC2)c(C#N)c2c1COC(C)(C)C2	1.1	0.7	0.5	27	46
